From the supplement of paper PMC11417369
± gives the standard deviation of the averaged measurements. The full ranking holds about 25,000 sequences; the median of “ln(normalized median fluorescence intensity)” is about 7.9, and the highest 2% start at about 11. This is one part of a sample in which the highest values are shown more often than they occur.

System: PfAP2-I AP2 domain 3 (GST-tagged)
Test: gcPBM binding intensity (ln(normalized median fluorescence intensity)); higher = stronger DNA binding
How it was run: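 Binding intensity values are the highest Masliner-normalised natural-log median intensity among replicate spots of either probe orientation. The binding step lasted 1 h in 1× PBS with 1% milk, 0.2 mg/ml BSA, 0.5% salmon testes DNA and 0.03% Triton X-100, using GST-tagged P. falciparum DNA-binding domains expressed in E. coli on an Agilent 4 × 180k array of primer-extended double-stranded 36-bp intergenic genomic probes plus negative controls. Alexa488 anti-GST antibody and a 488 nm scan detected bound protein.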

Sequence | gcPBM binding intensity (ln)
TTTATTTAAAATAAGTGTACTAGAAAAATTAAGCAG [XGTACX_site4982] | 8.55 ± 0.16
TAAATATAAAAATGCACACACACAAAAAAAAAAAAA [CACACA_site895] | 8.88 ± 0.085
CAAAAAACAACAGATCGTACAAAATATTATATATAT [XGTACX_site2285] | 8.12 ± 0.67
GTGGTATAAATTTTATGTACTTAATAACTCATTAAT [XGTACX_site5555] | 7.79 ± 0.28
AATACATGAATATGTAGTACAGAAAAAAAAAATATA [XGTACX_site1945] | 7.89 ± 0.6
TGCATTATTTACAAGGTGCGTTACAAATGTGTAACA [GTGCAC_site9442] | 11.3 ± 0.88
TATTTTTTTTTTATATGTACATAATTTCAAATAAAT [XGTACX_site7747] | 7.97 ± 0.41
GATAAAATCACTGGTGCATGTAGATATATAATATTA [TGCATGCA_site589] | 9.12 ± 0.085
ATATATATATATATATGTACATATTGTATTAATTAT [XGTACX_site1919] | 9.31 ± 0.11
CATATTTGCACTTTCACACATAAATATATAACTATA [CACACA_site6016] | 11 ± 0.89
TATATATATATGTGCACACATAATAAAAAAAAAAAT [CACACA_site3831] | 10.3 ± 0.11
AATGGGTTACACATATGTACATAAAATATAAAAAAT [XGTACX_site3440] | 8.06 ± 0.73
AAGACTCTTTGTCCTTGTACATATATTTTTATGTTT [XGTACX_site3711] | 7.76 ± 0.59
TTTTTTTTTTTTTTGTGTACTAATATTATAAATTTT [XGTACX_site4405] | 8.14 ± 0.3
GTATATATCTAAAAATATATATATATATATATATAT [CACACA_negctrl_site788] | 9.37 ± 0.72
TTTTGATATAAATATTAGATTAATAAATAAAAAAAT [CACACA_negctrl_site1635] | 7.8 ± 0.39
CACTAAATAAGGAAAGTGCATAAAATAAAGGTTATA [GTGCAC_site9793] | 10.4 ± 0.26
CATATAAGACAAAAGGTGCAATTTTAATGCTTTTAT [GTGCAC_site9432] | 9.99 ± 0.071
CTCATTTTGTTAATGGTGCAAAAAAAAAAAAAAAAA | 11.1 ± 0.73
TATTTTTATAAGAGCATGCACTGTTTAAAATGGTAT | 8.37 ± 0.45
AATTTATTAAAAAAATGTACTTATTTTTTTGTATAA [XGTACX_site5844] | 7.61 ± 0.11
CATAATACATATAACACACACAATTATACATAAAAT [CACACA_site3233] | 7.88 ± 0.33
ACTTTAACCTGAACGGTGCATAAAATTTTGGCATTA | 10.9 ± 0.35

Sequence | gcPBM binding intensity (ln)
TACAAATATATAAAATGTACATATATATACATATTA [XGTACX_site3029] | 7.46 ± 0.27
TATAAACTTAATTTGAGTACTTAATAATAATTTTGT [XGTACX_site3730] | 7.38 ± 0.47
TTAGAAAAATTATATATACACACTTATATTTATATA [CACACA_site2821] | 7.28 ± 0.4
TATAATATTAATGACTGTACTCATACGTATATTTAT [XGTACX_site5493] | 7.79 ± 0.3
ACTAATAATTTGTCGGTGCATAAAATTATTTTTATT [GTGCAC_site9840] | 10.8 ± 0.43
ATGTGAAAATAAGACACACTCAAAAGGTTTATATTA [CACACA_site4595] | 7.67 ± 0.43
TAATTATGCCAACACACACACACACCCAACTAAAAA [CACACA_site8823] | 8.22 ± 0.25
TTTTTTTTGTATTAATGTACATATAACTTTTTTTTT [XGTACX_site7903] | 7.7 ± 0.49
TCAAAATATCCAAAAGAATAAAGAAAAAAAAAAAGA [CACACA_negctrl_site1377] | 7.5 ± 0.41
TATATACGCAAACACACACACACATACACCCACATA [CACACA_site1724] | 8.09 ± 0.31
TTATATATTTTTACCATACACACATATAATAAATAT [CACACA_site3721] | 8.04 ± 0.63
CGTTGGTATTAAAAGGTGCAATGAAATAATATATTA | 10.8 ± 0.63
TGAAAATATATAACGCGTACAAAAAGGAAATACAAT [XGTACX_site3534] | 8.38 ± 0.64
AAAAATATAATATAATGTACACATAAACAAAAAAAA [XGTACX_site3658] | 7.92 ± 0.57
ACTAACATATATTCAACACACATATACCTTCAACCC [CACACA_site3011] | 7.94 ± 0.72
TATTTTTCCATAAAAATTTATATAGAAACAAATAAT [GTGCAC_negctrl_site103] | 7.75 ± 0.46
ACGTACTGCCCTAAAGTGCATATATAATATAAACGA [GTGCAC_site9911] | 10.1 ± 0.34
TTCCAAAAAGTTATTACACACATATGTGCACATATA [CACACA_site6465] | 10 ± 0.4
AGAAGAAATATGTAAAAAATTTTATATTCACACACA [GTGCAC_negctrl_site441] | 8.15 ± 0.33
ATATATATAATATGATGTACTATTTTGATAAAAAAT [XGTACX_site3975] | 8.23 ± 0.54
GTGAAATATGCAAACACACACGAGAAAAATGTATAT [CACACA_site7488] | 8.19 ± 0.91
GTGCAAAATATTTTTACACACAAATTTTTACAACAG [CACACA_site3357] | 9.99 ± 0.63
CATTATGTACAAAAAGTGCAATATATATTAACACTG | 11 ± 0.43

Sequence | gcPBM binding intensity (ln)
TAATAAAAAAAGTGCACACACATAATATATATATAT [CACACA_site3340] | 9.93 ± 0.37
TTTGAAATAAATAATGCACACTCTACATATATACGT [CACACA_site2244] | 11.1 ± 0.61
TATGGTTTTAAAAAATGTACGCAAGTGCGTTAATTT [XGTACX_site3945] | 11.2 ± 0.93
TTTGTATTAAAAAAAAAAAAAAAAAAAATGAATAAA [TGCATGCA_negctrl_site292] | 7.34 ± 0.41
AATTTTTTTTTCTTTTGTACGTAAATATGTGTAGGC [XGTACX_site215] | 8.33 ± 0.26
GTATATATTAAAAAAAAAAAAAAAAAATTAAAATTA [CACACA_negctrl_site572] | 7.14 ± 0.33
TAATATATTATAAACACATGCACATTAATAATAACT [TGCATGCA_site708] | 8.08 ± 0.58
TTATCATTTGCCATTGTGCACTTATATGCTCACATT | 10.97 ± 0.028
AGATATAATAAATATACACACATATATATATATATA [CACACA_site962] | 9.2 ± 0.76
AGTAATAGTTTGTGCACACTCAAGTATATCATAGAT [CACACA_site6082] | 11 ± 0.23
ATTTATATTACCCTTGCATGTAGGTGCAATTTTTTT [TGCATGCA_site757] | 10.64 ± 0.085
ATATATATATATGAAAGTACACATCTATTTTTTCTT [XGTACX_site6059] | 9.29 ± 0.18
ATAATAATAAAATATATATACAAAGGTGAAATTATA [TGCATGCA_negctrl_site197] | 7.96 ± 0.58
CTTTTTTTGACCTTAGTGCAAATAACTATATATTAT | 10.5 ± 0.41
GGAAACCCTCCCAAATGTACTTTTATAAAAAAATAC [XGTACX_site5502] | 8.2 ± 0.6
ATATATTTATTAAGGTGTACAAAAATTATGTTGCAT [XGTACX_site7546] | 8.26 ± 0.35
ATATCGGGTGCATTAACACACATTTATTTGAATAAA [CACACA_site2350] | 11.7 ± 0.79
AAATATATATAAAACTCACACATTATCTTATAACCA [CACACA_site5268] | 7.83 ± 0.23
GTTTATTGATTTATTTGTACTTATATATATATTTCA [XGTACX_site5098] | 8.07 ± 0.63
ATTGAACACATCTATGCATGCACGGAAAAAAGTACA [TGCATGCA_site401] | 11 ± 0.28
ATATATTTATAATAGGTGCATATGTTTTATTTTTCC [GTGCAC_site9849] | 10.1 ± 0.5
TATTATAATAAAATATGTACACACATACACACATAT [XGTACX_site2360] | 7.98 ± 0.41
CCATTATACACAATATGTACATATATATAATCATTT [XGTACX_site7942] | 8.04 ± 0.43

Sequence | gcPBM binding intensity (ln)
TATTAATAATTAAGTTGTACATTAATTAATATACTG [XGTACX_site6994] | 7.46 ± 0.41
GGAGAATAGTGGAAAACACACACGTTTGAGATATGG [CACACA_site1168] | 7.92 ± 0.91
ATAAAACGTACAATGGTGCATATAAATAATATATAT [GTGCAC_site9960] | 11 ± 0.52
ATTATATACATATATGCACACAAAAAAATATATATT [CACACA_site8508] | 9.04 ± 0.12
GACATATATATAAAATGTACATATATATTTACATAT [XGTACX_site7822] | 7.75 ± 0.33
ATTCAATATATATACACACACACTTTTAATAATTAA [CACACA_site3770] | 8.1 ± 0.43
GAGATTTATTTATGTGCACACTAGAACAATTGGATC [CACACA_site2090] | 9.99 ± 0.42
AAAAATAAAATATATACATGCATATACATATTATAT [TGCATGCA_site668] | 7.87 ± 0.45
ATGTAGATATATATATGTACTAATTAGTAGTTTACG [XGTACX_site6275] | 8 ± 0.41
ATAAATAAAAATACATGAACAGGTCAGGTTATTTTT [CACACA_negctrl_site1007] | 7.29 ± 0.61
AAATAAAAAGGGTGCACACAAAAATATATATATATA [CACACA_site1728] | 11 ± 0.84
AATACAATAAAATAGTGTACATATATATTATGTATA [XGTACX_site8258] | 7.63 ± 0.27
TTTTTTTTTAATATTTGTACACAACATGAAACATTT [XGTACX_site473] | 8.16 ± 0.53
ATATATATATCAACAACACACGATTAACTAAAAAAA [CACACA_site302] | 8.8 ± 0.19
TTTATTTTTATTTTTGTGCACGGGATTAAATAAAAG [GTGCAC_site9842] | 11.22 ± 0.092
GAAATAATTCGATGTGCATGTAACGTTTCCCCAAAG [TGCATGCA_site122] | 8.58 ± 0.54
AAATAAAAAAGTAGTACACACTTCACGATATTTTTT [CACACA_site6015] | 7.89 ± 0.43
ATATATATGTATACATGTACATATTTTATTATGTGC [XGTACX_site7207] | 7.9 ± 0.61
TTAATGCACTTTATTACACACACTAGTTCATTACCT [CACACA_site2294] | 11.5 ± 0.95
ATTTTAATAAAATATGTACACACATACACCCATATA [CACACA_site8326] | 8.15 ± 0.34
GTTATAAACAAAATAAATATATGAATATATAATAAT [XGTACX_negctrl_site96] | 7.46 ± 0.5
